# PubChem BioAssay AID2675 (National Center for Advancing Translational Sciences (NCATS), 2010)
# Out of some 280,000 compounds screened, about 100 (0.036%) were called active. About 11% were inconclusive and are not listed. Shown is part of a subset that was picked to be rich in actives. Unmarked numbers belong to inactive results. Calls follow the shape of the dose curve; as a rule, active = well fitted inhibition curve with a large enough effect in the signal ratio, with a control signal flat (not every such curve was filed as active); inconclusive = small, poorly fitted or top-dose-only effect, or effect the other way, or a change in a side signal; inactive = no such curve, though single readings can be large or run the other way; the % refers to the signal ratio.
# Target: Muscleblind-like protein 1 (Homo sapiens) (UniProt Q9NR56)
# Sequence (Q9NR56 whole entry, looked up): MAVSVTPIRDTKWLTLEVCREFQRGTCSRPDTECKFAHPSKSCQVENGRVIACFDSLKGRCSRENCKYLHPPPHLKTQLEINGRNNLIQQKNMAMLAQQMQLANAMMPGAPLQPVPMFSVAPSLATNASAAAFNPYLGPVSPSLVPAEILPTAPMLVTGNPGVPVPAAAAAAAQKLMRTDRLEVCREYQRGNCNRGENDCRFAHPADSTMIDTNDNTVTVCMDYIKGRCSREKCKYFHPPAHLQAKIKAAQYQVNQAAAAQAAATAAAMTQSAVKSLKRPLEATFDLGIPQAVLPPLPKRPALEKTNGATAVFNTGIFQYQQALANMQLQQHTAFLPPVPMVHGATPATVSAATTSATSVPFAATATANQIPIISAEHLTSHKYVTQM
# Assay: qHTS Assay for Inhibitors of MBNL1-poly(CUG) RNA binding
# Settings: TR-FRET MBNL1-His/biotin-(CUG)12 binding, 665/545 ratio; series mostly up to 57.5 µM; activity change, negative = inhibition: at the top concentration
# Text: NIH Chemical Genomics Center [NCGC] NIH Molecular Libraries Probe Production Centers Network [MLPCN] MLPCN Grant: R03 MH087421-01 Assay Submitter (PI): Charles Thornton NCGC Assay Overview: Expanded CTG repeats in the 3' untranslated region of the DM protein kinase (DMPK) gene causes type I myotonic dystrophy (DM1). DM1 is a multi-systemic disease with a prevalence of 1/7000. Clinical features include myotonia, progressive muscle weakness and wasting, cardiac arrhythmia, insulin resistance, hypersomnolence, cataracts, and other symptoms. The pathogenic effect of expanded CTG repeats stems from deleterious effects of the mutant transcript. CUGexp mRNA accumulates in nuclear foci and sequesters proteins of the muscleblind family, of which MBNL1 is the most common family member in skeletal muscles. The binding interaction between MBNL1 and CUGexp tracts leads to deregulation of alternative splicing and is therefore a key molecular step in the pathogenesis of DM1. To target this binding interaction, we optimized a protein-RNA binding assay in 1536-well format for identification of small molecule inhibitors of biotinylated (CUG)12 and his-tagged MBNL1 binding. Protein-RNA complex of MBNL1-His and Biotin-(CUG)12 captures the detection reagents terbium-labeled anti-His antibody and streptavidin conjugated XL665. This brings the terbium label within close proximity to XL665 to allow time-resolved fluorescence resonance energy transfer (TR-FRET). Inhibitors of MBNL1-(CUG)12 binding will disrupt TR-FRET.
# NCGC Assay Protocol Summary: This is a TR-FRET binding assay with MBNL1-His and Biotin-(CUG)12 RNA. The assay uses a ratiometric measurement. In the presence of MBNL1-(CUG)12 complex, the excitation energy is transferred to the XL665 acceptor label, causing emission at 665nm, while the 545nm donor signal […]. Data were normalized to the controls for basal activity (buffer only) and 100% activity (with MBNL1-(CUG)12). […] The final titration was 92 nM to 58 uM. (3) Add 1 ul of terbium labeled anti-His antibody (0.055 ng/ul final concentration) (4) Add 1 ul of streptavidin-XL665 (5 nM final concentration) (5) Incubate 60 min at room temperature (6) Detect the assay plate in a EnVision plate reader (PerkinElmer) with Ex=340 nm, Em1=665 nm and Em2=545 nm. Keywords: mytonic dystrophy type I, DM1, muscleblind like 1, MBNL1, CUG expansion, protein-RNA binding inhibitor, high throughput screening, MLSMR, MLSCN, NIH Roadmap, qHTS and NCGC
# % is scaled to controls: 0 for no effect and ±100 for the full control effect.
row,Compound,"activity change, negative = inhibition"
1,CCOc1ccc(NC(=O)CCCCCN2C(=O)[C@@H]3Cc4ccccc4CN3C2=O)cc1,4.13%
2,COc1cccc(C(=O)Nc2ccc(N3CCN(C(=O)c4ccco4)CC3)cc2)c1,-4.34%
3,CCOc1ccc(NC(=O)c2nc(SCC)ncc2Cl)cc1,-14.6%
4,Cc1ccc(OCC(=O)Nc2ccc(N3CCN(C(=O)c4ccco4)CC3)cc2)c(C)c1,-0.689%
5,COc1ccc(C(=O)c2c(C)c(CCC#N)n3ccccc23)c(OC)c1,15.2%
6,O=[N+]([O-])c1ccc(O)c(/C=N/Nc2ccccc2[N+](=O)[O-])c1,4.22%
7,CCc1ccc(NC(=O)CN2CCC(C(=O)c3ccc(OC)cc3)CC2)cc1,2.27%
8,Cc1cc(=O)oc2c(C)c(OC(C)C(=O)NC3CCN(Cc4ccccc4)CC3)ccc12 (stereo unspecified),-6.34%
9,O=C(C1CCC(=O)N(C2CC2)C1)N1CCN(c2ccc(Cl)cc2)CC1 (stereo unspecified),-0.926%
10,Cc1nnc(NC(=O)C(c2ccccc2)c2ccccc2)s1,1.22%
11,CCCn1c(C2CCCN2c2nc(-c3ccc(OC)cc3)cs2)nc2ccccc21 (stereo unspecified),46.7%
12,COc1cccc(CCNC(=O)c2cccc(NC(=O)C3=C(C)OCCS3)c2)c1,-1.35%
13,COc1ccc(NS(=O)(=O)c2cc(C(=O)Nc3ccccc3C(=O)O)ccc2C)cc1,-13.3%
14,C[C@H](NC(=O)[C@@H]1Cc2ccccc2CN1C(=O)OC(C)(C)C)C(=O)NC1CCCC1,0.26%
15,COC(=O)c1cc(S(=O)(=O)N2CCN(c3cc(C)ccc3C)CC2)c[nH]1,0.607%
16,CCOc1ccc(CCNC(=O)CCc2nnc3ccc(N4CCCC4)nn23)cc1OCC,13.4%
17,Cc1[nH]c2ccccc2c1C(=O)CN1CC(C)CC(C)C1 (stereo unspecified),-2.63%
18,O=C(NCc1cccc(Cl)c1)C1CCC(=O)N(C2CC2)C1 (stereo unspecified),-9.91%
19,Cc1[nH]c(C)c(S(=O)(=O)N2CCN(c3cccc(C(F)(F)F)c3)CC2)c1C(=O)N1CCCCC1,-1.53%
20,O=C(Nc1ccc(Cl)cc1)c1cccc(OC(=S)N2CCOCC2)c1,0.659%
21,COc1ccc(CSc2nnnn2-c2ccc(O)cc2)cc1F,-0.34%
22,Cc1ccc(CS(=O)(=O)CCC(=O)NCc2ccc(F)cc2)cc1,-2.74%
23,CCCCC(CC)CNCc1cccn1CCN1CCOCC1 (stereo unspecified),-4.21%
24,COc1ccc(CN(C)C(=O)Cc2ccsc2)c(OC)c1OC,0.57%
25,COc1ccc(N2CCN(C(=O)Cn3cnc4sc(C)c(S(=O)(=O)N5CCOCC5)c4c3=O)CC2)cc1,-1.37%
26,Cc1ccc(CN2CCC(n3nccc3NC(=O)CCCc3ccccc3)CC2)o1,5.27%

row,Compound,"activity change, negative = inhibition"
1,CCCCN(CCCC)CCCNC(=O)CN1C(=O)COc2ccc(S(=O)(=O)N3CCC(C)CC3)cc21,-14.2%
2,CC(=O)c1ccc(NC(=O)c2sc3nc4n(c(=O)c3c2C)CCCCC4)cc1,18.1%
3,Nc1nc(Nc2ccccc2F)nc(NC2CCCCC2)c1[N+](=O)[O-],-5.13%
4,Cc1ccc(-c2noc(C3CCCN(C(=O)c4cccc(Cl)c4)C3)n2)o1 (stereo unspecified),2.29%
5,Cc1ccc(C)c(N2CCN(C(=O)CCCn3c(=O)c4cccn4c4cccnc43)CC2)c1,-1.23%
6,Cc1c(C)c2ccc(OCC(=O)N3CCN(c4cccc(Cl)c4)CC3)cc2oc1=O,2.33%
7,COc1ccccc1CCNC(=O)c1c(C)nn(CC(C)C)c1Cl,2.7%
8,CCOC(=O)C1(CCOC)CCN(Cc2cc3ccccc3s2)CC1,-6.13%
9,COc1ccc(NC(=O)c2cc([N+](=O)[O-])ccc2NC(=O)CNC2CCCCC2C)c(OC)c1 (stereo unspecified),18.6%
10,COc1ccc(CCNC(=O)c2ccccc2OCc2ccccc2)cc1,-4.43%
11,CCCOc1ccc(C2=CSC3=NCCN23)cc1Cl,-1.02%
12,COc1ccc(OC)c(CNC(=O)Cn2nc(C)c3c(C)n(-c4ccc(C)cc4)nc3c2=O)c1,-0.935%
13,CCCCn1c(-c2cccc(C)c2)nc2cc3[nH]c(=O)c(C(C)C)nc3cc21,24.5%
14,Cc1cc(C)c(SCCc2ccncc2)c(C)c1,0.435%
15,Cc1ccc2nc(-c3ccncc3)cc(C(=O)Nc3ccncc3)c2c1,20.1%
16,COC(=O)c1ccc(CN2CCCC(C(=O)Nc3cccc(-n4cnnn4)c3)C2)cc1 (stereo unspecified),-5.86%
17,CCCC(=O)N1CCN(c2nnc(-c3ccc(C)cc3)c3ccccc23)CC1,15%
18,O=C(NCCCN1CCOCC1)c1ccc2c(c1)N(Cc1cccc(F)c1)C(=O)c1ccccc1S2,76.5%
19,Cc1ccc2sc(N(CCN(C)C)C(=O)/C=C/c3cccs3)nc2c1C,-2.08%
20,Cc1sc2ncn(CC(=O)NCCN(C)C)c(=O)c2c1S(=O)(=O)N1CCC(C)CC1,-4.22%
21,CCC1Sc2ccc(S(=O)(=O)CCC(=O)NCc3cccs3)cc2NC1=O (stereo unspecified),5.1%
22,CC(=O)N1CCN(c2ccccc2NC(=S)NC(=O)c2cc3ccccc3o2)CC1,4.92%
23,O=C(c1ccccc1)N1N=C(c2ccccc2O)CC1c1ccc(Br)cc1 (stereo unspecified),-12.2%
24,O=C(Nc1ccncc1)Nc1ccc(F)cc1,-18.5%
25,CC(CCc1ccc(O)cc1)NCc1ccc(Cl)cc1Cl (stereo unspecified),-4.16%
